Measurements as given in PMC5540273 (PLoS ONE, 2017).
“And” between values parts separate entries of the source, which are not always exact repeats. Identical values can stand only once. Like-named read-outs stand apart in the source and are kept apart here.

What was measured:
[1] = system: MYLK4; conditions: concentration: 1 μM, replicates: in singlicate, n = 1
[2] = system: MYLK; conditions: concentration: 1 μM, replicates: in singlicate, n = 1
[3] = system: MYO3A; conditions: concentration: 1 μM, replicates: in singlicate, n = 1
[4] = system: MYO3B; conditions: concentration: 1 μM, replicates: in singlicate; n = 1
[5] = system: T1, NDR1; conditions: concentration: 1 μM, replicates: in singlicate, n = 1
T1 construct: gene STK38

[6] = system: NDR2; conditions: concentration: 1 μM, replicates: in singlicate, n = 1
[7] = system: NEK10; conditions: concentration: 1 μM, replicates: in singlicate; n = 1
[8] = system: NEK11; conditions: concentration: 1 μM, replicates: in singlicate, n = 1
[9] = system: NEK1; conditions: concentration: 1 μM, replicates: in singlicate; n = 1
[10] = system: NEK2; conditions: concentration: 1 μM, replicates: in singlicate, n = 1
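Note: KINOMEscan kinase panel screen.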

Structure (SMILES)	%Inh [1] [%]	%Inh [2] [%]	%Inh [3] [%]	%Inh [4] [%]	%Inh [5] [%]	%Inh [6] [%]	%Inh [7] [%]	%Inh [8] [%]	%Inh [9] [%]	%Inh [10] [%]	%Inh ([1]; 1 µM)	%Inh ([2]; 1 µM)	%Inh ([3]; 1 µM)	%Inh ([5]; 1 µM)	%Inh ([6]; 1 µM)	%Inh ([8]; 1 µM)	%Inh ([10]; 1 µM)
COC(=O)c1c(-c2ccccc2)c2cc(Cl)ccc2c(=O)n1Cc1ccc(S(C)(=O)=O)cc1	5	34	0	0	0	0	13	0	0	83	–	–	–	–	–	–	–
COc1ccc(Nc2nccc(N3CCC(NC(=O)c4cccc(NC(C)=O)c4)C3)n2)cc1 (stereo not drawn) [GSK1379732]	6	29	37	0	15	10	24	48	6	6	–	–	–	–	–	–	–
Cc1ccc(O)cc1Nc1cc(C(F)(F)F)nc2ccc(-c3ccncc3)cc12 [GW630823]	0	6	6	0	0	6	0	0	0	2	–	–	–	–	–	–	–
O=c1cc(N2CCOCC2)nc2n(Cc3cccc(Cl)c3)ccn12 [GSK2296823]	0	61	0	0	8	0	0	0	0	10	–	–	–	–	–	–	–
Fc1cccc(COc2ccc(Nc3ncnc4sc(-c5ccc[nH]5)cc34)cc2Cl)c1 [GW707818]	13	13	17	0	23	17	4	24	0	15	–	–	–	–	–	–	–
Cc1ccc(C)c(NC(=O)NCCNc2ccnc(Nc3ccc(F)cc3)n2)c1 [GSK1379878]	0	8	0	0	0	16	11	17	0	0	–	–	–	–	–	–	–
CC(C)(C)OC(=O)NC1CCCN(c2cc(-c3ccc4c(N)n[nH]c4c3)nc(N)n2)C1 (stereo not drawn) [GSK2286096]	0	0	0	0	21	0	0	0	0	7	–	–	–	–	–	–	–
c1ccc(-c2ccc3c(-c4ccnc(Nc5ccc6c(c5)OCCO6)n4)cnn3n2)cc1 [GW818941]	0	11	15	0	11	0	19	0	0	0	–	–	–	–	–	–	–
O=C(Nc1ccccc1)Nc1ccc(Oc2ccc3nccn3n2)cc1	0	11	0	0	16	0	0	0	0	0	–	–	–	–	–	–	–
CCn1c(-c2ccncc2)nc2cnccc21 [SB-735216]	0	24	19	0	28	0	0	51	0	8	–	–	–	–	–	–	–
N#Cc1ccc(Oc2ccc(Nc3ncnc4cc[nH]c34)cc2Cl)cc1	13	30	18	38	33	0	3	0	0	10	–	–	–	–	–	–	–
COc1ccc(Nc2nccc(N3CCC(NC(=O)Nc4ccc5c(c4)OCO5)C3)n2)cc1 (stereo not drawn) [GSK1379745]	0	25	0	3	0	0	0	0	0	0	–	–	–	–	–	–	–
COc1ccc(NC(=O)Nc2ccc(C)c(-c3ccc(C(=O)Nc4ccncc4)cc3)c2)cc1 [GSK1398475]	0	0	1	0	17	0	0	0	0	0	–	–	–	–	–	–	–
Clc1cccc(-c2nc(Nc3ccncc3)c3ccccc3n2)c1 [GW873004]	0	0	15	17	15	0	0	0	0	0	–	–	–	–	–	–	–
COc1cc2ncnc(Nc3ccc(OCc4ccccc4Br)c(Cl)c3)c2cc1OC.Cl [GI261590]	0	10	38	0	0	0	25	0	0	0	–	–	–	–	–	–	–
Clc1ccc(-c2cc(-c3c[nH]nc3-c3ccccn3)ccn2)cc1 [GW681251]	0	0	0	0	0	0	12	0	0	0	–	–	–	–	–	–	–
Cl.Cn1ccc(-c2cccc(Nc3ccnc4cc(-c5nccs5)ccc34)c2)n1 [GW525701]	0	7	43	0	19	0	4	15	0	0	–	–	–	–	–	–	–

Structure (SMILES)	%Inh [1] [%]	%Inh [2] [%]	%Inh [3] [%]	%Inh [4] [%]	%Inh [5] [%]	%Inh [6] [%]	%Inh [7] [%]	%Inh [8] [%]	%Inh [9] [%]	%Inh [10] [%]	%Inh ([1]; 1 µM)	%Inh ([2]; 1 µM)	%Inh ([3]; 1 µM)	%Inh ([5]; 1 µM)	%Inh ([6]; 1 µM)	%Inh ([8]; 1 µM)	%Inh ([10]; 1 µM)
COc1ccc(NC(=O)c2ccc(-c3cc(-c4nnc(C)o4)ccc3C)cc2)cc1 [GW595885]	0	14	16	16	12	0	16	0	0	0	–	–	–	–	–	–	–
Cl.Cl.c1ccc(-c2cc3ccncc3cc2OC2CCNCC2)cc1 [GSK1122999]	21	25	10	0	0	0	24	0	0	17	–	–	–	–	–	–	–
Cl.c1ccc(Cn2ncc3cc(Nc4ncnc5ccccc45)ccc32)cc1 [GW273749]	37	8	14	0	12	0	0	0	0	5	–	–	–	–	–	–	–
CC(C)N1CCC(n2cnc(-c3ccc(F)cc3)c2-c2ccnc(N)n2)CC1 [SB-223132]	9	19	0	0	7	0	9	0	11	0	–	–	–	–	–	–	–
CCc1nc(-c2cccc(N(C)S(=O)(=O)c3ccccc3)c2)c(-c2ccnc(Nc3ccc(N4CCN(C(C)=O)CC4)nc3)n2)s1 [GSK1645895]	7	15	23	0	15	0	0	0	14	9	–	–	–	–	–	–	–
COc1ccc(-c2nc3n(c2-c2ccncc2)CCC3)cc1 [SKF-104493]	–	–	–	0	–	–	0	–	0	–	0% and 12%	14% and 8%	7% and 25%	22% and 13%	16% and 10%	42% and 13%	0% and 4%
Nc1nc(-c2ccc3c(N)n[nH]c3c2)cc(N2CCC[C@@H](C(=O)Nc3ccccc3)C2)n1.O=C(O)C(F)(F)F.O=C(O)C(F)(F)F [GSK2288359]	9	27	19	0	1	5	0	0	0	0	–	–	–	–	–	–	–
CC(=O)Nc1n[nH]c2ncc(-c3ccccc3)cc12 [SB-548492]	28	23	25	0	8	17	0	18	0	9	–	–	–	–	–	–	–
O=C(CCO)NCCn1ccc2ncnc(Nc3ccc(Oc4cccc(C(F)(F)F)c4)c(Cl)c3)c21	6	0	0	3	20	0	0	0	0	0	–	–	–	–	–	–	–
Fc1ccc(-c2ncn(CCCNCc3ccccc3)c2-c2ccncc2)cc1	0	13	7	22	0	19	34	19	0	0	–	–	–	–	–	–	–
CS(=O)(=O)CCNCc1ccc(-c2ccc3ncnc(Nc4ccc(OCc5ccccc5)c(Cl)c4)c3c2)o1.Cl [GW574783]	2	7	0	0	0	0	23	26	0	0	–	–	–	–	–	–	–
Nc1nc(-c2ccccn2)c(-c2ccnc3ccccc23)s1 [GW548057]	16	10	51	0	31	52	11	36	2	0	–	–	–	–	–	–	–
Nc1n[nH]c2nnc(-c3ccccc3)cc12 [SB-517389]	24	19	0	0	14	0	17	0	0	5	–	–	–	–	–	–	–
CSc1nn2c(=O)cc(N3CCOCC3)nc2n1Cc1cccc(Cl)c1Cl [GSK2347225]	4	12	0	0	23	0	29	0	0	0	–	–	–	–	–	–	–
FC(F)(F)c1ccc(-c2cc(-c3c[nH]nc3-c3ccccn3)ccn2)cc1 [GW599550]	1	21	27	0	22	9	17	24	9	1	–	–	–	–	–	–	–
Fc1ccc(Nc2nccc(-c3c(-c4ccc(Cl)cc4)nn4ncccc34)n2)cc1F [GW829058]	0	38	15	21	24	28	19	25	17	16	–	–	–	–	–	–	–
